Laboratory results published in PubChem BioAssay (NCATS).
Inconclusive results are not listed. The source made the active and inactive calls. Calls follow the shape of the dose curve; as a rule, active = well fitted curve in the direction sought with a large enough effect; inconclusive = small, poorly fitted or top-dose-only effect, or another doubt; inactive = no such curve, though single readings can be large; an effect the other way counts as inactive or inconclusive.

Experiments:
[1] = S16 Schwann cell viability assay (CellTiter-Glo assay) (AID 624031);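 also: native untransfected S16 rat Schwann cells; cellular ATP luminescence as a viability measure; nearly all actives have a fitted effect of over 70% in size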
Procedure, shortened: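 Following overnight culture in 10% FBS DMEM, parental S16 rat Schwann cells are dosed for 24 h at 37 °C. Viability is read as CellTiter-Glo luminescence and expressed as % activity relative to DMSO (0%) and no-cell wells.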

3D7 = test: qHTS profiling for inhibitors of Plasmodium falciparum proliferation (AID 504749); also: nearly all actives have a fitted effect of over 60% in size; also: potency is read from the fitted curve at half-maximal effect; settings: P. falciparum in erythrocytes, SYBR Green DNA, 72 h; series mostly up to 12.8 µM
Procedure, shortened: (§1)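 SYBR Green fluorescence of parasite DNA, read after lysis and overnight dark incubation, measured growth over 72 h in erythrocyte culture at 0.3% parasitemia and 2.5% hematocrit. Data normalised to DMSO and 0.29 uM artemisinin, with plate-drift correction.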

ATS189 = test: as above; settings: P. falciparum in erythrocytes, SYBR Green DNA, 72 h; series mostly up to 12.8 µM
Procedure, shortened: as §1

CP191 = test: as above; settings: P. falciparum in erythrocytes, SYBR Green DNA, 72 h; series mostly up to 12.8 µM
Procedure, shortened: as §1

CP201 = test: as above; settings: P. falciparum in erythrocytes, SYBR Green DNA, 72 h; series mostly up to 12.8 µM
Procedure, shortened: as §1

CP217 = test: as above; settings: P. falciparum in erythrocytes, SYBR Green DNA, 72 h; series mostly up to 12.8 µM
Procedure, shortened: as §1

CP237 = test: as above; settings: P. falciparum in erythrocytes, SYBR Green DNA, 72 h; series mostly up to 12.8 µM
Procedure, shortened: as §1

CP256 = test: as above; settings: P. falciparum in erythrocytes, SYBR Green DNA, 72 h; series mostly up to 12.8 µM
Procedure, shortened: as §1

CP315 = test: as above; settings: P. falciparum in erythrocytes, SYBR Green DNA, 72 h; series mostly up to 12.8 µM
Procedure, shortened: as §1

CP329 = test: as above; settings: P. falciparum in erythrocytes, SYBR Green DNA, 72 h; series mostly up to 12.8 µM
Procedure, shortened: as §1

DIV14 = test: as above; settings: P. falciparum in erythrocytes, SYBR Green DNA, 72 h; series mostly up to 12.8 µM
Procedure, shortened: as §1

ECU = test: as above; settings: P. falciparum in erythrocytes, SYBR Green DNA, 72 h; series mostly up to 12.8 µM
Procedure, shortened: as §1

FAB9 = test: as above; settings: P. falciparum in erythrocytes, SYBR Green DNA, 72 h; series mostly up to 12.8 µM
Procedure, shortened: as §1

JCK = test: as above; settings: P. falciparum in erythrocytes, SYBR Green DNA, 72 h; series mostly up to 12.8 µM
Procedure, shortened: as §1

N140 = test: as above; settings: P. falciparum in erythrocytes, SYBR Green DNA, 72 h; series mostly up to 12.8 µM
Procedure, shortened: as §1

PAD = test: as above; settings: P. falciparum in erythrocytes, SYBR Green DNA, 72 h; series mostly up to 12.8 µM
Procedure, shortened: as §1

PC49 = test: as above; settings: P. falciparum in erythrocytes, SYBR Green DNA, 72 h; series mostly up to 12.8 µM
Procedure, shortened: as §1

TAB113 = test: as above; settings: P. falciparum in erythrocytes, SYBR Green DNA, 72 h; series mostly up to 12.8 µM
Procedure, shortened: as §1

TAB165 = test: as above; settings: P. falciparum in erythrocytes, SYBR Green DNA, 72 h; series mostly up to 12.8 µM
Procedure, shortened: as §1

W2 = test: as above; settings: P. falciparum in erythrocytes, SYBR Green DNA, 72 h; series mostly up to 12.8 µM
Procedure, shortened: as §1

Measured: Potency

CN(C)CCOC(=O)[C@@H](c1ccccc1)C1(O)CCCC1
active: CP237 8.91 µM | W2 8.49 µM
inactive: all other assays above

C[C@@H]1Cc2ccccc2N1NC(=O)c1ccc(Cl)c(S(N)=O)c1 (some centres undefined)
not listed: [1]
inactive: all other assays above

COCC(=O)Nc1c(I)c(C(=O)NC[C@@H](O)CO)c(I)c(C(=O)N(C)C[C@@H](O)CO)c1I
inactive: all assays above

Clc1ccc(CC[C@H](Cn2ccnc2)Sc2c(Cl)cccc2Cl)cc1
active: CP217 3.55 µM | CP329 6.42 µM | DIV14 3.22 µM | ECU 3.55 µM | N140 3.16 µM | PAD 3.55 µM | TAB113 3.55 µM | TAB165 1.26 µM | W2 2.03 µM
inactive: [1]

CC(=O)N(C[C@@H](C)C(=O)O)c1c(I)cc(I)c(N)c1I
not listed: CP201 | CP315 | CP329 | DIV14 | W2
inactive: all other assays above

CCOC(=O)O[C@]1(C(=O)COC(=O)CC)CC[C@@H]2[C@@H]3CCC4=CC(=O)C=C[C@@]4(C)[C@H]3[C@H](O)C[C@]21C
not listed: W2
inactive: all other assays above

CCN[C@@H]1CN(CCCOC)S(=O)(=O)c2sc(S(N)(=O)=O)cc21
inactive: all assays above

COc1cc2nc(N3CCN(C(=O)[C@@H]4COc5ccccc5O4)CC3)nc(N)c2cc1OC
active: CP191 7.94 µM | DIV14 13.5 µM | W2 5.36 µM
inactive: [1] | ATS189 | CP201 | CP217 | CP256 | CP315 | FAB9 | JCK | PC49

CCC[C@@H]1O[C@@H]2C[C@@H]3[C@H]4CCC5=CC(=O)C=C[C@@]5(C)[C@H]4[C@H](O)C[C@@]3(C)[C@@]2(C(=O)CO)O1
active: 3D7 7.94 µM | ATS189 7.08 µM | CP191 11.2 µM | CP217 10 µM | CP256 11.2 µM | DIV14 9.53 µM | ECU 7.08 µM | TAB165 11.2 µM | W2 6.01 µM
inactive: CP329

CN[C@H]1[C@H](O)[C@@H](O[C@@H]2[C@H](O)[C@@H](O[C@H]3OC(CN)=CC[C@H]3N)[C@@H](N)C[C@H]2N)OC[C@@]1(C)O
inactive: all assays above

CC(=O)[C@@H]1CC[C@@H]2[C@@H]3C[C@H](C)C4=CC(=O)CC[C@@]4(C)[C@H]3[C@H](O)C[C@]21C
not listed: W2
inactive: all other assays above

C[C@@H]1O[C@H](O[C@@H]2\C=C/C=C\C=C/C=C\C[C@H](C)OC(=O)/C=C\[C@H]3O[C@@H]3C[C@H](O)C[C@]3(O)C[C@@H](O)[C@@H](C(=O)O)[C@H](C2)O3)[C@@H](O)[C@H](N)[C@@H]1O (stereo in doubt)
inactive: all assays above
